Tests used:
Assay in all cases: log2 ratio of Biotin-Ahx-Ub-VS probe labelling (fragment/DMSO); higher = less target engagement (more negative = stronger competition), active = hit call of the paper (q ≤ 0.05, log2 ratio ≤ -1)
Conditions in all cases: compound concentration: 200 uM; treatment time: 3 h
[1] = target: T1, USP19 (UniProt O94966)
T1 sequence (whole entry): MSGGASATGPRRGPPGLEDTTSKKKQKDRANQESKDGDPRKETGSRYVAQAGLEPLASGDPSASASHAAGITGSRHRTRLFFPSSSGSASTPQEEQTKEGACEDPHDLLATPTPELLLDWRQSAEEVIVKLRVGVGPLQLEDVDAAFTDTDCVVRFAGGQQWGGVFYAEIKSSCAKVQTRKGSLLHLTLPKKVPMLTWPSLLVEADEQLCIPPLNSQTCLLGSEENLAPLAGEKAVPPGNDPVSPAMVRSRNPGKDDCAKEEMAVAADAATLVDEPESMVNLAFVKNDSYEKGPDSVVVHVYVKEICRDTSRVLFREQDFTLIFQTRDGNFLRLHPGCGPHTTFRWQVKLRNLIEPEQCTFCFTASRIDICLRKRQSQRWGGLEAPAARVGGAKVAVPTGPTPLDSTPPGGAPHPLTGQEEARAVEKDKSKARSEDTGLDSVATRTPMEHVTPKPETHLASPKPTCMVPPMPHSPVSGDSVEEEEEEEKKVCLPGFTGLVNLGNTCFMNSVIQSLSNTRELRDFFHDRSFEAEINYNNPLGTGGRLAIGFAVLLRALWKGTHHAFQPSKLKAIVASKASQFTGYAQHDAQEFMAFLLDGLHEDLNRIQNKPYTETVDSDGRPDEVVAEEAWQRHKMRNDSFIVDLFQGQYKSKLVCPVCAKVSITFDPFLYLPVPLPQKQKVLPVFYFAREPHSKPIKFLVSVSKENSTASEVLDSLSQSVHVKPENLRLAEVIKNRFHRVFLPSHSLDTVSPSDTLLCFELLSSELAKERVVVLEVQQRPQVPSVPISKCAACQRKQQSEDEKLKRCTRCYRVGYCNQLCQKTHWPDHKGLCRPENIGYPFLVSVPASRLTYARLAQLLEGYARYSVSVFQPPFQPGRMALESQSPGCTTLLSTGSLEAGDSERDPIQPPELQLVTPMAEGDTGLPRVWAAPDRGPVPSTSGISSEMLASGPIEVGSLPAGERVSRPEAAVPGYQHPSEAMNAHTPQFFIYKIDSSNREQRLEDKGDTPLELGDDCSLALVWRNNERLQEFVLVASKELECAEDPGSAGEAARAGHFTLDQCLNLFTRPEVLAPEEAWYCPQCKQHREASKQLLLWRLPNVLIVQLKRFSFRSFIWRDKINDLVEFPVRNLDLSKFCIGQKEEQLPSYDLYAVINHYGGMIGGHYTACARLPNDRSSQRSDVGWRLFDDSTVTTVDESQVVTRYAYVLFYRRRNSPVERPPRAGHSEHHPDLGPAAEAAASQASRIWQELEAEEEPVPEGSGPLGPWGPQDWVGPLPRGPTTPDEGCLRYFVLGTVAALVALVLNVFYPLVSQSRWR
Summary of the method: (§1)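 Labelling with Biotin-Ahx-Ub-VS (0.5 µM final, 1 h) followed a 3 h triplicate treatment of HEK293T lysate (495 µg per sample, Tris/CHAPS/IGEPAL buffer with protease inhibitors) with fragment at 200 µM or vehicle. Labelled DUBs were NeutrAvidin-enriched, digested with LysC and trypsin, and run by diaPASEF LC-MS/MS. The values, average log2 fragment/vehicle ratios by unpaired t-test, come from global-median-normalised Spectronaut label-free quantities. Proteins with ≥2 unique peptides were used.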

[2] = target: T2, USP22 (UniProt Q9UPT9)
T2 sequence (whole entry): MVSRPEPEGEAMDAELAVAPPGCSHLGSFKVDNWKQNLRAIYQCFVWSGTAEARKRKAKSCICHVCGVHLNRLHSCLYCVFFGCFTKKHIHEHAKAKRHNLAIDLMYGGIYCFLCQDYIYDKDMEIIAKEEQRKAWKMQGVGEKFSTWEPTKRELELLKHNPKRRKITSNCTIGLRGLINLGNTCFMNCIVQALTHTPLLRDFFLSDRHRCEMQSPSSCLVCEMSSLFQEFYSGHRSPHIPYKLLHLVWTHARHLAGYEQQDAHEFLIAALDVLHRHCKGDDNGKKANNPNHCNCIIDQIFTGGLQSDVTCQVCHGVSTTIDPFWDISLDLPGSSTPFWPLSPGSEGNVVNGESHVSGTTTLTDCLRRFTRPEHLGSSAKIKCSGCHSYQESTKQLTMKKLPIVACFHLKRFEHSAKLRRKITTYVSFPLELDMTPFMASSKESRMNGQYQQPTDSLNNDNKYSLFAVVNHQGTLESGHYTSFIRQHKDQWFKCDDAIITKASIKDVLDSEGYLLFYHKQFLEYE
Summary of the method: as §1

[3] = target: USP24 (UniProt Q9UPU5)
Summary of the method: as §1

[4] = target: T3, USP25 (UniProt Q9UHP3)
T3 sequence (whole entry): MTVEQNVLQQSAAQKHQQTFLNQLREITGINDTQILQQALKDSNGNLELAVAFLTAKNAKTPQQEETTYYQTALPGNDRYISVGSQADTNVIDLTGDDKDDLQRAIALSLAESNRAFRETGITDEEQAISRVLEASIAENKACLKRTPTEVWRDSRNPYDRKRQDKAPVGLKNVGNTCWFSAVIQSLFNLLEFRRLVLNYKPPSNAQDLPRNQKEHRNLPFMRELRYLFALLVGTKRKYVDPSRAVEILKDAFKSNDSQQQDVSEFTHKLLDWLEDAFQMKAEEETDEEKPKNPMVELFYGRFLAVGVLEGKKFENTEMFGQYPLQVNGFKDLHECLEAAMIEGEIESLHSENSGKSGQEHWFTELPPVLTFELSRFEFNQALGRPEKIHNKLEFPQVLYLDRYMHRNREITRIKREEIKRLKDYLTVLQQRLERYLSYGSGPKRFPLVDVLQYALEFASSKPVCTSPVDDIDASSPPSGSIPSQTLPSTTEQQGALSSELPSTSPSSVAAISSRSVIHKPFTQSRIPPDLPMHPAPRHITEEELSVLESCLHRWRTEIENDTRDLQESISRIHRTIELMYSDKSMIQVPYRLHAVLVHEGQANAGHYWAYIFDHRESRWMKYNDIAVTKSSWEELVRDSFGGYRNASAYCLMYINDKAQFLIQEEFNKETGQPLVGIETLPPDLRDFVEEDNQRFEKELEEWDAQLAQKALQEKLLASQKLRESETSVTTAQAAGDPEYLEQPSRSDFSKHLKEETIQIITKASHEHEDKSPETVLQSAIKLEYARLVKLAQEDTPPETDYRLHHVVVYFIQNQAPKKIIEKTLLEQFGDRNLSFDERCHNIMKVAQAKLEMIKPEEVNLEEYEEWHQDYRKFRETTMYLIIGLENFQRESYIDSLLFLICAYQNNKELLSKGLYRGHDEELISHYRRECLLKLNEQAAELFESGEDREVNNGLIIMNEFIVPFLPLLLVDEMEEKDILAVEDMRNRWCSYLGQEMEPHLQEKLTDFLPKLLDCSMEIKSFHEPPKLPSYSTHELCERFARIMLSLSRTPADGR
Summary of the method: as §1

[5] = target: T4, USP28 (UniProt Q96RU2)
T4 sequence (whole entry): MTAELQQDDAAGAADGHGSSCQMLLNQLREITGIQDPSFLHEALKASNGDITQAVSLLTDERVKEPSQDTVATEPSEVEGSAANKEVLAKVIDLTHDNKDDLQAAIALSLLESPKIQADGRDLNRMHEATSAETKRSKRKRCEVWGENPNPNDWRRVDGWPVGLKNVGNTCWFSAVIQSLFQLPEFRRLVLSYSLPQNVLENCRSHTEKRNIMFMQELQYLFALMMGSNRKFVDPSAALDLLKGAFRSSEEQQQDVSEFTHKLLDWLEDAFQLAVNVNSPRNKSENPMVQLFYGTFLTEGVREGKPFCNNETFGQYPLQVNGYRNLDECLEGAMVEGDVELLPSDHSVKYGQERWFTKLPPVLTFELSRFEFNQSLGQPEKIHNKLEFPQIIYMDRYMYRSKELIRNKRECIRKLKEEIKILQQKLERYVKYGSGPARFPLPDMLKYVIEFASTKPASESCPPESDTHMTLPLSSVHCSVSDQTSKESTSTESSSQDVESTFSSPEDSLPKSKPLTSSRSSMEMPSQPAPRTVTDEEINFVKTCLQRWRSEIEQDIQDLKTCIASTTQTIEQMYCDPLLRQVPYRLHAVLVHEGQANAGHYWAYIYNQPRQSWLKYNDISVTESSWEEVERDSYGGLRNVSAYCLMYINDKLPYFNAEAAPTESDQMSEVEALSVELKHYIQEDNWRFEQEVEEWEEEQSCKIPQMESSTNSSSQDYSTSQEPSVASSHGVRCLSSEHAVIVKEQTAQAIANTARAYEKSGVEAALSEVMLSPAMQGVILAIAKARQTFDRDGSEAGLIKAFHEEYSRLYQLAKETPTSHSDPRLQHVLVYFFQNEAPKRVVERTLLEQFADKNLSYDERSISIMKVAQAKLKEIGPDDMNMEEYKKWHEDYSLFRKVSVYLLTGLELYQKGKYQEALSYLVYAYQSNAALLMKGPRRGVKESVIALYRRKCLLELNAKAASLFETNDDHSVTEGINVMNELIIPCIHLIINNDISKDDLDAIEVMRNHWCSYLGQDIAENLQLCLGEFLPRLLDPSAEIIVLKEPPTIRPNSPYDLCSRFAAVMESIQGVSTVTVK
Summary of the method: as §1

Measured: log2 ratio of Biotin-Ahx-Ub-VS probe labelling

USP24, sequence (Q9UPU5 whole entry): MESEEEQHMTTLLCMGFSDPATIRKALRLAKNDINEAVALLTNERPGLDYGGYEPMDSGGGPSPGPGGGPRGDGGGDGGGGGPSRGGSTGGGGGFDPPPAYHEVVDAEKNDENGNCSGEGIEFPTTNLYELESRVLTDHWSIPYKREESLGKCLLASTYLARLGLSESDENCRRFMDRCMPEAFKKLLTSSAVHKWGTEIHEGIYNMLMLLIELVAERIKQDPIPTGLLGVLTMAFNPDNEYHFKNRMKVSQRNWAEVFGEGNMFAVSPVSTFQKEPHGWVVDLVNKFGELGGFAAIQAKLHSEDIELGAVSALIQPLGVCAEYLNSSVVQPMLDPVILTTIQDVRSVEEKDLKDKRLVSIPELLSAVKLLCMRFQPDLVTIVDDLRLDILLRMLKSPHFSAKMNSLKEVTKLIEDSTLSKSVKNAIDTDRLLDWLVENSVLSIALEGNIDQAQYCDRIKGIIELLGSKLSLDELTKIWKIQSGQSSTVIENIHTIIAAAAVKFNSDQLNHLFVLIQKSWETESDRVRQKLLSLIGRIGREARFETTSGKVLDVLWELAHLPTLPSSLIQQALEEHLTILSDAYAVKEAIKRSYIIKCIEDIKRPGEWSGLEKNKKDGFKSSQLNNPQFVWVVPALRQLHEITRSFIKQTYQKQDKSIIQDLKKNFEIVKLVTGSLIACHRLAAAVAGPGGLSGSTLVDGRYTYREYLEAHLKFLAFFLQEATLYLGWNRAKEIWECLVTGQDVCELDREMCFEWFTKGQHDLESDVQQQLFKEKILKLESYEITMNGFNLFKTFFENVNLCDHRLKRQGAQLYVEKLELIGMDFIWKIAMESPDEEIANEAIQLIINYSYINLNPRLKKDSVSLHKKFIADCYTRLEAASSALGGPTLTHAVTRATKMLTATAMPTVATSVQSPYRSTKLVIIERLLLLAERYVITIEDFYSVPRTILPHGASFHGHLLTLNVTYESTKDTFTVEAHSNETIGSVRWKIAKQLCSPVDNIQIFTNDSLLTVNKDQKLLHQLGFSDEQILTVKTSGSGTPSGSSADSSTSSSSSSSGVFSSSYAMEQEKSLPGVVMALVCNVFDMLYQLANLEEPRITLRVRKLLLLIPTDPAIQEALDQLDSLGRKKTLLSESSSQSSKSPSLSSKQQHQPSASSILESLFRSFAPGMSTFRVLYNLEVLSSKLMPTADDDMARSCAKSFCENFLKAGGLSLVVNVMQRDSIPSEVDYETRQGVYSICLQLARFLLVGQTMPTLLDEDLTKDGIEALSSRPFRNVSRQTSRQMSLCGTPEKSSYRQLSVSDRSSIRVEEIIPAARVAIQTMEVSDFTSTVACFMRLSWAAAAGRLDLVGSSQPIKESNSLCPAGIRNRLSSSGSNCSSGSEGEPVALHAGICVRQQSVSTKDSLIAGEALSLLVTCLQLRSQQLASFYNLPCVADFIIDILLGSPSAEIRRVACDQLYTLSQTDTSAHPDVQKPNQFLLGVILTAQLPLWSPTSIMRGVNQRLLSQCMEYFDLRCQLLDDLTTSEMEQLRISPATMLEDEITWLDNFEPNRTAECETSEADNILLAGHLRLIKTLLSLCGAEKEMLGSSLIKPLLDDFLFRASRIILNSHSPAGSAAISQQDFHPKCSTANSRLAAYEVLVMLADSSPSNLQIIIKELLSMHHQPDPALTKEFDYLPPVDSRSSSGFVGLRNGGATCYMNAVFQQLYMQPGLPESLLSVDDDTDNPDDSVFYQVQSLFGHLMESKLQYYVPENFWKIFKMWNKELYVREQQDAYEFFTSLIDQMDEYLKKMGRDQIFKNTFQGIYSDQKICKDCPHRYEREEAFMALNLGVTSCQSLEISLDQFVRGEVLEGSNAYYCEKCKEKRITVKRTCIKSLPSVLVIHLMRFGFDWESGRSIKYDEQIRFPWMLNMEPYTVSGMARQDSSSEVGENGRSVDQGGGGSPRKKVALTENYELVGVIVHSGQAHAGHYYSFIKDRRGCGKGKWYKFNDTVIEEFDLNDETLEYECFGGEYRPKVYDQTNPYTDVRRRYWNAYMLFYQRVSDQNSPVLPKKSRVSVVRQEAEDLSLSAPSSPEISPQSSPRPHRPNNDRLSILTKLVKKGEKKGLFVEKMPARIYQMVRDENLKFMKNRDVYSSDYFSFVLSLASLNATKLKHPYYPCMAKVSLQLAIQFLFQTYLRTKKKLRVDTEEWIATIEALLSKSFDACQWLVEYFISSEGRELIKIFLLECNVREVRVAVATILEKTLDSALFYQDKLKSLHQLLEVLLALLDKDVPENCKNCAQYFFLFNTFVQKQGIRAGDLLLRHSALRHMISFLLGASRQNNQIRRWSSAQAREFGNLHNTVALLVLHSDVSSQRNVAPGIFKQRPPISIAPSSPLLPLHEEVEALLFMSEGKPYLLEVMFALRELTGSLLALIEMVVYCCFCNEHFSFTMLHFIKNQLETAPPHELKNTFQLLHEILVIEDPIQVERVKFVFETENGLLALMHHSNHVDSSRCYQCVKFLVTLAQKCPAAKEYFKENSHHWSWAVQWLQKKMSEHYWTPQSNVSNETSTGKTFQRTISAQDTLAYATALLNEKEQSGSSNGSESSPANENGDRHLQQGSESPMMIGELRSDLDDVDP

Cc1c(NC(=O)CCl)c(=O)n(-c2ccccc2)n1C
inactive: [1] -0.181 | [2] -0.000691 | [3] -0.125 | [4] -0.16 | [5] -0.182

— the supplement of paper PMC11732987, “Enantioselective OTUD7B fragment discovery through chemoproteomics screening and high-throughput optimisation” (Communications Chemistry, 2025)
